From PubChem BioAssay AID1851 (National Center for Advancing Translational Sciences (NCATS), 2009)
Screen size: about 16,000 compounds; about 5,100 (32%) were called active. Not shown: some 25% with an inconclusive outcome. Some of the results follow. A number with no mark means an inactive call. Calls follow the shape of the dose curve; as a rule, active = well fitted curve in the direction sought with a large enough effect; inconclusive = small, poorly fitted or top-dose-only effect, or effect the other way; inactive = no such curve, though single readings can be large or run the other way.
% is scaled to controls: 0 for no effect and ±100 for the full control effect.

What follows are molecules tested against Cytochrome P450 3A4 (Homo sapiens) (UniProt P08684) (assay: Cytochrome panel assay with activity outcomes). Conditions: recombinant CYP, pro-luciferin dealkylation, luminescence, p450-cyp3a4; series mostly up to 57.1 µM; activity, negative = inhibition: at the top concentration.
Chain of Cytochrome P450 3A4 (Homo sapiens) (P08684 whole entry, looked up): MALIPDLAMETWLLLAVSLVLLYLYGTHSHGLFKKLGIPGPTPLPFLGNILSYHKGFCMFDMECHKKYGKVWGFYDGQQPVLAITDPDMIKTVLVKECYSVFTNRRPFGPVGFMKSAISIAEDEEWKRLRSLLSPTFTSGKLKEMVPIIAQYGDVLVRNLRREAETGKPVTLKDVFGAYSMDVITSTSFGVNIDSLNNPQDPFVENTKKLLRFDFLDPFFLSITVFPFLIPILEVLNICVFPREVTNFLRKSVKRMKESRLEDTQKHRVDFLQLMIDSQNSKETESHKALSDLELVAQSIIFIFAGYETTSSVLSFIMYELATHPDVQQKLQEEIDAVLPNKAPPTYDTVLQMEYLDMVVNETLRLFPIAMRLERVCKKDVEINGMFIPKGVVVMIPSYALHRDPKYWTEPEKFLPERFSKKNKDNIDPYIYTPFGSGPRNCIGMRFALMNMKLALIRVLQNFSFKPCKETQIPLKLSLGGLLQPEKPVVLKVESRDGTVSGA
With COc1ccc(NC(=O)N2CC3(CCN(C(=O)c4cnccn4)CC3)C2)cc1 the “activity, negative = inhibition” value was -7.85%. With Cc1ccc(SCc2nnc(NC(=O)c3ccccc3)s2)cc1 the “activity, negative = inhibition” value was 6.01%. In the case of O=C(CSc1nc2ccccc2[nH]1)NCCN1CCCCC1, the “activity, negative = inhibition” value is reported as -14.7%. For Nc1nc(Cl)cc(N2CCC(c3cc(-c4ccc(Cl)cc4Cl)n[nH]3)CC2)n1, the AC50 was 20 µM (active). COc1ccc(NC(=O)N2CCC3(CC2)CCN(C(=O)c2cnccn2)CC3)cc1 was tested, and the “activity, negative = inhibition” value was 1.33%. With Cc1cccc(NC(=S)NNC(=O)CCn2cc(C)cn2)c1 the “activity, negative = inhibition” value was 17%. For C[C@H](CN(C)C)C(O)(c1ccccc1)c1ccccc1, the activity, negative = inhibition was -14.1% [at 11.4 µM]. For CC1(C)C(=O)C(c2ccccc2)=C2CN3C(=O)N(CCc4ccccc4)C(=O)C3(Cc3ccccc3)C=C21 (configuration not stated), the AC50 was 2 µM (active). In the case of C/C(=N\N=C1\NC(=O)CC(C(=O)O)S1)c1cccs1 (configuration not stated), the “activity, negative = inhibition” value is reported as 1.69%. CCOC(=O)c1cc(CC)sc1NC(=O)c1cc(OCC)c(OCC)c(OCC)c1 was tested, and the AC50 was 22.4 µM (active). CCOC(=O)c1ccc(Cl)c(NC(=O)c2ccc(-c3ccccc3)cc2)c1 showed an activity, negative = inhibition of 6.61% [at 11.4 µM]. In the case of COC(=O)c1ccccc1N/C=C1\CCc2c(c(C)nn2-c2ccccn2)C1=O, the AC50 is reported as 14.1 µM (active). CCCC(c1cc(C(C)(C)C)c(O)cc1C)c1cc(C(C)(C)C)c(O)cc1C was tested, and the activity, negative = inhibition was 5.69% [at 11.4 µM]. CCCCNC(=S)NNC(=O)c1sccc1C gave an activity, negative = inhibition of 1.58% [at 2.29 µM]. CC[C@H](NC(C)C)[C@H](O)c1ccc(O)c2[nH]c(=O)ccc12 was tested, and the “activity, negative = inhibition” value was -10.3%. In the case of N#C/C(=C\Nc1ccccn1)C(=O)c1ccco1, the activity, negative = inhibition is reported as -18.7% [at 11.4 µM]. For CCNC(=O)c1ccc(-n2nc(C(F)(F)F)c3c2CCCC3)cc1, the “activity, negative = inhibition” value was -17%. With O=C1Nc2ccccc2/C1=N/c1sc2c(c1C(=O)NCCc1ccccc1)CCCC2 the AC50 was 7.08 µM (active). With O=C(CNC(=O)c1cccs1)NCC(=O)OCc1ccc(Cl)cc1 the AC50 was 25.1 µM (active). Cc1cc(C)c(S(C)(=O)=O)c(Oc2ccc(F)cc2)n1 was tested, and the activity, negative = inhibition was 26.1% [at 2.29 µM]. Nc1ccn([C@H]2O[C@H](CO)[C@@H]3[O][Sn]([c]4ccccc4)([c]4ccccc4)[O][C@H]32)c(=O)n1 gave an activity, negative = inhibition of 25.9% [at 11.4 µM]. With COc1cc(C2C(C#N)=C(N)OC3=C2C(=O)CCC3)c([N+](=O)[O-])cc1OC (configuration not stated) the AC50 was 11.2 µM (active). With COc1ccc(OC(=O)c2ccncc2)cc1 the “activity, negative = inhibition” value was -18.8%. Cc1ccc(-n2c(C)nnc2SCC(=O)N2CCc3ccccc3C2)cc1C was tested, and the AC50 was 8.91 µM (active). With N[C@H](C(=O)O)[C@@H]1[C@@H](C(=O)O)C1(F)F the “activity, negative = inhibition” value was -12.3%. Work on C[C@@]12CCC(=O)C=C1CC[C@@H]1[C@@H]2[C@H](O)C[C@]2(C)[C@@H]1CC[C@]2(O)C(=O)CO yielded an activity, negative = inhibition of -8.94% [at 25.6 µM]. With c1csc(CNc2ncnc3ccc(-c4ccoc4)cc23)c1 the AC50 was 7.94 µM (active). In the case of COc1ccccc1-c1ccc2ncnc(Nc3ccccc3)c2c1, the AC50 is reported as 12.6 µM (active). With COc1ccc(C2C(C#N)=C(N)Oc3n[nH]c(C)c32)cc1CN1CCN(c2ccc(F)cc2)CC1 (configuration not stated) the AC50 was 8.91 µM (active). For CCC/C=C(\CCC)C(NC(=O)c1ccc(C(F)(F)F)cc1)c1ccccc1 (configuration not stated), the AC50 was 15.8 µM (active). In the case of CC(Sc1ccc2c(c1)OCCO2)C(=O)Nc1ncc(Cl)cc1Cl (configuration not stated), the AC50 is reported as 14.1 µM (active). With COc1ccc2[nH]cc(CCNc3ncnc4ccc(-c5ccc(C(=O)N(C)C)cc5)cc34)c2c1 the AC50 was 2.51 µM (active). In the case of CC(=O)Oc1ccc2ccccc2c1C(NC(=O)Cc1ccccc1)c1ccc(Cl)cc1 (configuration not stated), the AC50 is reported as 8.91 µM (active). CCCCCCCCCCCC1=C(O)C(=O)C=C(O)C1=O was tested, and the “activity, negative = inhibition” value was 9.54%. Oc1c(Cl)cc(C(c2cc(Cl)c(O)c(Cl)c2)C(c2cc(Cl)c(O)c(Cl)c2)c2cc(Cl)c(O)c(Cl)c2)cc1Cl showed an activity, negative = inhibition of -26.2% [at 11.4 µM]. In the case of CC(C)C[C@H](NC(=O)[C@@H](O)[C@H](N)Cc1ccccc1)C(=O)O, the “activity, negative = inhibition” value is reported as -14.6%. For Cc1cc(N)n2ncc(-c3ccc(Cl)cc3)c2n1, the AC50 was 15.8 µM (active). N#CCCn1c(=O)c(CCc2ccccc2)nc2cnc(Oc3cccc(Cl)c3)nc21 was tested, and the AC50 was 0.794 µM (active). For CCCCNC(=O)NS(=O)(=O)c1ccc(C(=O)OC(C)C)o1, the “activity, negative = inhibition” value was 1.1%. With CN1CCN(c2ncnc3ccc(-c4cccnc4)cc23)CC1 the AC50 was 15.8 µM (active). For O=C(Nc1ccc2ncccc2c1)Nc1ccc2ncccc2c1, the activity, negative = inhibition was -24.8% [at 11.4 µM]. With CC(c1ccccc1C(O)c1ccccc1)N(C)C (configuration not stated) the “activity, negative = inhibition” value was 16.7%. N/C(=N\O)C1COc2ccccc2O1 (configuration not stated) was tested, and the “activity, negative = inhibition” value was -12.1%. O=C(O)CCc1ccc(-c2ccccc2)[nH]1 showed an activity, negative = inhibition of -13.2% [at 11.4 µM]. N#Cc1c(-c2ccccc2)no[n+]1[O-] was tested, and the AC50 was 12.6 µM (active). With Cc1ccc2nc(NC(=O)COC(=O)c3ccc(Br)o3)sc2c1 the AC50 was 15.8 µM (active). With O=C(Nc1nnc(C2CC2)s1)c1ccc(S(=O)(=O)c2ccccc2)cc1 the “activity, negative = inhibition” value was 25.6%.
